Source: PubChem BioAssay
CD11b adhes inh – CD11b/CD18-fibrinogen binding inhibition. K562 CD11b/CD18 adhesion to fibrinogen, ATPlite luminescence; Mn2+ added to activate the integrin. inhibition, % at 10 µM. actives 0.54% (n = 93,000). AID 1497;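 active = primary inhibition of 50% or more at 10 µM, then 40% or more on retest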
Target sequence (P05107 whole entry, looked up, other chains not shown): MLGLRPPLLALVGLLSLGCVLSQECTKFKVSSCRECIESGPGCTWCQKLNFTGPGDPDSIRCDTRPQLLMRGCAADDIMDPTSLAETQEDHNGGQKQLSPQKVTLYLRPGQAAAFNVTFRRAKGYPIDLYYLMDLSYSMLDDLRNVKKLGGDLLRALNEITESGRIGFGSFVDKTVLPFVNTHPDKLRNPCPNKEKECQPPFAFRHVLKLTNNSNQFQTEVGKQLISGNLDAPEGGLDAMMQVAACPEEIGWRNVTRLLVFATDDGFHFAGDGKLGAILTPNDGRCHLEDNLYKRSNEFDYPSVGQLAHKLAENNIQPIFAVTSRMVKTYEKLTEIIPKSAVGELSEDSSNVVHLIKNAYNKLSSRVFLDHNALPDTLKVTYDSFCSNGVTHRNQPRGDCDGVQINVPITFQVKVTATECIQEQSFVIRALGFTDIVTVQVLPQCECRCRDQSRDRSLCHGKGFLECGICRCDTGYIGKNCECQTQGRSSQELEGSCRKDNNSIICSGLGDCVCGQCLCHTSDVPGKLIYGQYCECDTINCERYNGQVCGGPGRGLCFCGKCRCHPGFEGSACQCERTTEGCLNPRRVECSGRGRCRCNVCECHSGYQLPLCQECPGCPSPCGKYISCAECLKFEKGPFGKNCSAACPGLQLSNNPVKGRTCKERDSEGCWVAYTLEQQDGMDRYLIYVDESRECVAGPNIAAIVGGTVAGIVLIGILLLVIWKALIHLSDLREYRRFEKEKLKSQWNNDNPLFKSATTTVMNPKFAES
CYP2C9 inh – inhibitors of human CYP2C9; actives 20% (n = 96,000); P11712; CYP2C9 Supersomes, luciferin-H conversion, luminescence; inhibition, % at 5 µM; AID 777;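 active = blocking of liver enzyme CYP2C9 beyond about 50% at 5 µM, limit read from the data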
CD11b adhes enh – enhancers of human CD11b/CD18 binding to fibrinogen; P05107+P11215; K562 CD11b/CD18 adhesion to fibrinogen, ATPlite luminescence; activation, % at 10 µM; actives 0.07% (n = 93,000); AID 1499;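 active = 10 µM primary screen giving 50% or more activity, confirmed by 40% or more on retest at that dose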
CYP2C9 activ – activators of human CYP2C9. AID 1024. activation factor at 5 µM. P11712. recombinant CYP2C9, luciferin-H conversion, luminescence; stronger effect = higher value; factor 1 = untreated enzyme, 0 = blocked. actives 1.4% (n = 96,000);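 active = activation factor of 2 or more for CYP2C9 at a 5 µM dose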;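 also: 0 = sulfaphenazole-blocked wells and 1 = vehicle-only wells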
CYP2C19 inh – blocks human cytochrome P450 2C19; P33261; CYP2C19 Supersomes, luciferin-H EGE luminescence, 30 min; inhibition, % at 5 µM; actives 21% (n = 96,000); AID 778;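 active = CYP2C19 inhibition above a set limit at 5 µM in the primary screen, cut at about 50% in these data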;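 also: plate controls were negative control wells for no effect and 2.5 mM tranylcypromine positive control for full effect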
CYP2C19 activ – cytochrome P450 2C19 (human) activation; recombinant CYP2C19, luciferin-H EGE luminescence; stronger effect = higher value; 0 = fully inhibited enzyme, 1 = untreated enzyme; AID 1025; activation factor at 5 µM; 96,000 tested, under 10 active; P33261;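 active = activation factor of at least 2 at 5 µM in the primary screen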;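 also: 0 = wells with 2.5 mM tranylcypromine and 1 = vehicle-only wells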
* marks the source's active call; other numbers are inactive results. Compounds with a hit are over-represented: about 28% of the library has one in this group of screens.

`Cc1cc(C(=O)CN2C(=O)NC(c3ccccc3)(c3ccccc3)C2=O)c(C)n1Cc1ccco1` gave CD11b adhes inh 38, CYP2C9 inh 62*, CD11b adhes enh 14, CYP2C9 activ 0.4, CYP2C19 inh 16 and CYP2C19 activ 0.8.
Cc1cc(C)c(S(=O)(=O)c2c(C)cccc2C)c(Cl)n1 was read as CYP2C9 inh 43, CYP2C9 activ 0.6, CYP2C19 inh 75* and CYP2C19 activ 0.3.
Cc1ccc(C)c(OCC(=O)Nc2ccc3c(c2)OCO3)c1C was read as CD11b adhes inh -13, CYP2C9 inh -191, CD11b adhes enh 5, CYP2C9 activ 2.9*, CYP2C19 inh 6 and CYP2C19 activ 0.9.
Screening CCCC1CCC(c2ccc(C(=O)NN)cc2)CC1 (stereo unspecified) returned CD11b adhes inh 4 and CD11b adhes enh -1.
`O=S(=O)(c1ccc2ccccc2c1)N1CCCCC1` gave CD11b adhes inh -1, CYP2C9 inh -155, CD11b adhes enh -1, CYP2C9 activ 2.5*, CYP2C19 inh 33 and CYP2C19 activ 0.7.
`COc1ccc(N(CC(=O)NC2CCCCCC2)S(=O)(=O)c2c(C)nn(C)c2C)cc1` gave CD11b adhes inh -8, CYP2C9 inh 50*, CD11b adhes enh -1, CYP2C9 activ 0.5, CYP2C19 inh 33 and CYP2C19 activ 0.7.
Screening Cc1nc2sc(C(c3cccc(F)c3)N3CCOCC3)c(O)n2n1 (stereo unspecified) returned CD11b adhes inh -18, CYP2C9 inh 1, CD11b adhes enh 8, CYP2C9 activ 1, CYP2C19 inh 14 and CYP2C19 activ 0.9.
Brc1ccc(-c2nn3c(Cc4ccccc4)nnc3s2)o1 was read as CD11b adhes inh 2, CYP2C9 inh 13, CD11b adhes enh -5, CYP2C9 activ 0.9, CYP2C19 inh 68* and CYP2C19 activ 0.3.
`CN(Cc1ccccc1)Cc1c(F)cccc1F` gave CD11b adhes inh -44, CYP2C9 inh -8, CD11b adhes enh 1, CYP2C9 activ 1.1, CYP2C19 inh 46 and CYP2C19 activ 0.5.
For COc1ccc(S(=O)(=O)N2CCC(C(=O)N3CCCCC3)CC2)cc1OC the results were CYP2C9 inh 47, CYP2C9 activ 0.5, CYP2C19 inh 3 and CYP2C19 activ 1.
`O=c1c2ccccc2nc(N/N=C/c2c(O)ccc3ccccc23)n1O` gave CD11b adhes inh 58*, CYP2C9 inh 7, CD11b adhes enh -6, CYP2C9 activ 0.9, CYP2C19 inh -16 and CYP2C19 activ 1.2.
CCn1c(SCC(=O)Nc2cccc(C(C)=O)c2)nnc1C(C)C was read as CD11b adhes inh -8, CYP2C9 inh 11, CD11b adhes enh -3, CYP2C9 activ 0.9, CYP2C19 inh 9 and CYP2C19 activ 0.9.
O=C(CNC(=O)c1ccco1)OCc1c(F)cccc1Cl was read as CYP2C9 inh 12, CYP2C9 activ 0.9, CYP2C19 inh 28 and CYP2C19 activ 0.7.
For Clc1ccc2[nH]c3c(c2c1)CCc1cn[nH]c1-3 the results were CD11b adhes inh -4, CYP2C9 inh 55*, CD11b adhes enh 4, CYP2C9 activ 0.5, CYP2C19 inh 18 and CYP2C19 activ 0.8.
COCCN(CC(=O)NCc1ccc(OC)cc1)C(=O)CCC(=O)Nc1nccs1 was read as CD11b adhes inh 0, CYP2C9 inh 1, CD11b adhes enh -2, CYP2C9 activ 1, CYP2C19 inh 6 and CYP2C19 activ 0.9.
O=C1CCCCC1Sc1nnc(Cc2cccs2)n1CCc1ccccc1 (stereo unspecified) was read as CD11b adhes inh 5, CYP2C9 inh 70*, CD11b adhes enh 9, CYP2C9 activ 0.3, CYP2C19 inh 68* and CYP2C19 activ 0.3.
Screening CCCCOCCCNS(=O)(=O)c1ccccc1 returned CD11b adhes inh 2, CYP2C9 inh 13, CD11b adhes enh 5, CYP2C9 activ 0.9, CYP2C19 inh 44 and CYP2C19 activ 0.6.
COc1nc(N(C#N)CC(N)=O)nc(N2CCCC2)n1 was read as CD11b adhes inh -5, CYP2C9 inh -2, CD11b adhes enh -1, CYP2C9 activ 1, CYP2C19 inh -4 and CYP2C19 activ 1.
Screening O=C(c1ccco1)N1CCN(C(=O)C(Sc2ccccc2)c2ccccc2)CC1 (stereo unspecified) returned CD11b adhes inh 8, CYP2C9 inh 83*, CD11b adhes enh 2, CYP2C9 activ 0.2, CYP2C19 inh 78* and CYP2C19 activ 0.2.
CC1CCc2cc(F)ccc2N1C(=O)CSc1nnc2c(n1)[nH]c1ccc(F)cc12 (stereo unspecified) was read as CYP2C9 inh 57*, CYP2C9 activ 0.4, CYP2C19 inh 77* and CYP2C19 activ 0.2.
`COc1ccc(/C=N/NC(=O)c2nonc2C)cc1` gave CD11b adhes inh -26, CYP2C9 inh 27, CD11b adhes enh 0, CYP2C9 activ 0.7, CYP2C19 inh 80* and CYP2C19 activ 0.2.
CCn1c(C)cc2c(c1=O)C(c1ccncc1)C(C#N)=C(N)O2 (stereo unspecified) was read as CD11b adhes inh 3, CYP2C9 inh 43, CD11b adhes enh -2, CYP2C9 activ 0.6, CYP2C19 inh 31 and CYP2C19 activ 0.7.
For CCOP(=O)(c1ccc(N(C)C)cc1)C(O)c1ccccc1 (stereo unspecified) the results were CD11b adhes inh 2, CYP2C9 inh 4, CD11b adhes enh 0, CYP2C9 activ 1, CYP2C19 inh 34 and CYP2C19 activ 0.7.
For CC(C)Nc1oc(Cc2cccc3ccccc23)nc1C#N the results were CD11b adhes inh -5, CYP2C9 inh 56*, CD11b adhes enh -2, CYP2C9 activ 0.4, CYP2C19 inh 99* and CYP2C19 activ 0.
For Cc1cccc(OCC(=O)Nc2ccc3c(c2)OCO3)c1C the results were CD11b adhes inh 4, CYP2C9 inh -56, CD11b adhes enh 5, CYP2C9 activ 1.6, CYP2C19 inh 29 and CYP2C19 activ 0.7.
O=C(Cn1cnc2c(nnn2Cc2ccc(F)cc2)c1=O)N1CCN(c2ccccc2)CC1 was read as CYP2C9 inh -33, CYP2C9 activ 1.3, CYP2C19 inh 11 and CYP2C19 activ 0.9.
`COc1cc2cc(C(=O)O)[nH]c2c(OC)c1OC` gave CD11b adhes inh -10, CYP2C9 inh -1, CD11b adhes enh -2, CYP2C9 activ 1, CYP2C19 inh -11 and CYP2C19 activ 1.1.
Cc1ccc(C)n1NC(=O)c1cccc(Cl)c1 was read as CD11b adhes inh 6, CYP2C9 inh -3, CD11b adhes enh -2, CYP2C9 activ 1, CYP2C19 inh 12 and CYP2C19 activ 0.9.
